According to PubChem BioAssay (NCATS):
Results filed as inconclusive are left out. A call without a number means that no potency is given here. Activity calls are given as the source filed them. Calls come from the whole dose curve; as a rule, active = well fitted inhibition curve with a large enough effect in the signal ratio, with a control signal flat (not every such curve was filed as active); inconclusive = small, poorly fitted or top-dose-only effect, or effect the other way, or a change in a side signal; inactive = no such curve, though single readings can be large or run the other way; the % refers to the signal ratio.

Each molecule was assayed against Peroxisome proliferator-activated receptor delta (Homo sapiens) (UniProt Q03181) (assay: qHTS assay for small molecule antagonists of peroxisome proliferator-activated receptor delta signaling (AID 588535)). Settings: HEK293T PPARd-UAS-bla, beta-lactamase FRET ratio, 18 h; series mostly up to 76.7 µM.
Excerpt: NIH Chemical Genomics Center [NCGC] U.S. Environmental Protection Agency [EPA] National Institutes of Environmental Health Sciences [NIEHS] National Toxicology Program [NTP] NCGC Assay Overview The Peroxisome proliferator-activated receptors (PPARs) are lipid-activated transcription factors of the nuclear receptor superfamily with three distinct subtypes namely PPAR alpha, PPAR delta (also called PPAR beta) and PPAR gamma. All these subtypes heterodimerizes with Retinoid X receptor (RXR) and have different physiological functions. […] This role of PPAR delta implicates the potential use of its ligands in the treatment of metabolic disorders.
NCGC Assay Protocol Summary Using a beta-lactamase reporter-gene under control Peroxisome Proliferator-Activated Receptor delta (PPAR-delta) response element, a cell-based assay [GeneBLAzer (PPAR-delta-UAS-bla assay developed by Invitrogen] was used to measure PPAR-delta ligands signaling. GeneBLAzer PPAR-delta-UAS-bla HEK293T cells were used with assay medium containing 2% charcoal/dextran FBS. The assay was performed in clear bottom black Greiner 1536-well plates. Library compounds were measured for their ability to inhibit the reporter gene activity. Compounds were screened in a titration series in 1536-well format. The fluorescence intensity (405 nm excitation, 460/530 nm emission) was measured using an EnVision plate reader. […] Concentration-response titration points for each compound were fitted to the Hill equation yielding concentrations of half-maximal inhibition (IC50) and maximal response (efficacy) values. qHTS protocol for PPAR-delta beta-lactamase assay in antagonist mode [Step] [Parameter] [Value] [Description] 1. Reagent; 5 uL; 4000 cells/well 2. Incubation; 37 C for 5 hrs 3. Compounds; 23 nL; 0.59 nM to 92 uM 4. […] Incubation; 37 C for 18 hrs 7. Detection reagent; 1 uL of CCF4-dye 8. Incubation; RT for 2 hrs 9. Detection; Fluorescence; Envision plate reader

Sequence of Peroxisome proliferator-activated receptor delta (Homo sapiens) (Q03181 whole entry, looked up): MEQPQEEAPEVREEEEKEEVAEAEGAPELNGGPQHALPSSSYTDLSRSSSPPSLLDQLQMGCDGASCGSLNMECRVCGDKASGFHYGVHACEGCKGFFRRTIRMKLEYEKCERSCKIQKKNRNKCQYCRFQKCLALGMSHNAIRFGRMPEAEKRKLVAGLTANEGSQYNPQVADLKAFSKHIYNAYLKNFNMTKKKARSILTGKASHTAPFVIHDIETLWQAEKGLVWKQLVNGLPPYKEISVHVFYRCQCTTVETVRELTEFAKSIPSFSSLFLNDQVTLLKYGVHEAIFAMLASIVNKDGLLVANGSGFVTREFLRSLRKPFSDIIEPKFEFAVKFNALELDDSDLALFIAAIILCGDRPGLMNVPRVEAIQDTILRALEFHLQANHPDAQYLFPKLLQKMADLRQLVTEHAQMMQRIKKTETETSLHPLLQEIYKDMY

SMILES | Potency
C/C=C/C/C=C\CCCCCCCCOC(C)=O | inactive
CCC(C)(C)C1CCC(O)CC1 (stereo not given) | inactive
CCCCCCCCCCCCCCCC | inactive
CN(C)c1nc(=O)n(C2CCC(O)CC2)c(=O)n1C (stereo not given) | inactive
CCCC/C=C\CCCCCCCCO | inactive
CCCCCCCCCCCCCCC | inactive
CCOCCOCCOCC | inactive
Cc1cc(C)c(N)c(Cl)c1 | inactive
CCOC(=O)C(C)Oc1ccc(Oc2nc3ccc(Cl)cc3o2)cc1 (stereo not given) | inactive
C#CCOC(=O)[C@@H](C)Oc1ccc(Oc2ncc(Cl)cc2F)cc1 | inactive
O=C(O)CCCCCCCCCCC(=O)O | inactive
CCCCCCCC(=O)OC | inactive
COC(=O)c1ccccc1S(=O)(=O)NC(=O)Nc1nc(OC(F)F)cc(OC(F)F)n1 | inactive
CC(C)(C)c1cccc(C(C)(C)C)c1O | inactive
Cl[Si](Cl)(c1ccccc1)c1ccccc1 | inactive
CC(C)C(=O)OC(=O)C(C)C | inactive
C=CC(=O)NC(C)(C)CS(=O)(=O)O | inactive
C=CC(=O)OCC[N+](C)(C)C | inactive
C[Si]1(C)O[Si](C)(C)O[Si](C)(C)O[Si](C)(C)O[Si](C)(C)O1 | inactive
O=C(Cl)c1ccc(C(=O)Cl)cc1 | inactive

SMILES | Potency
CC(C)CCCCCCCCCCCCCCC(=O)O | inactive
CN=C(N)NCC1CCOC1 (stereo not given) | inactive
CCOCCOCCOC(C)=O | inactive
O=C(Cl)c1cc(Cl)cc(Cl)c1 | inactive
CC1(C)[C@@H](C=C(Cl)Cl)[C@@H]1C(=O)OCc1cccc(Oc2ccccc2)c1 | inactive
CC(C)Nc1nc(N)nc(Cl)n1 | inactive
CCCCN(CCCC)CCCCCCN(CCCC)CCCC | inactive
CSc1ccc(Cl)cc1 | inactive
OC1CCC(C2CCCCC2)CC1 (stereo not given) | inactive
CCC/C(=N\OCC)C1=C(O)CC(O)(CC(C)S(=O)(=O)CC)CC1=O (stereo not given) | inactive
C/C(=C\C(C)CC(C)CC(C)C)C1CC(=O)OC1=O (stereo not given) | inactive
CCCCCCCCCCCC[N+](C)(C)[O-] | inactive
Nc1c(N=Nc2ccc(S(=O)(=O)CCOS(=O)(=O)O)cc2)c(S(=O)(=O)O)cc2cc(S(=O)(=O)O)c(N=Nc3ccc(S(=O)(=O)CCOS(=O)(=O)O)cc3)c(O)c12 | inactive
Nc1cc(Cl)nc(C(=O)O)c1Cl | inactive
CCCCCCCCCCCCCC(=O)OC | inactive
CCCCCCCCCC(C)=O | inactive
C[Si]1(C)O[Si](C)(C)O[Si](C)(C)O1 | inactive
BrC1CCC(Br)C(Br)CCC(Br)C(Br)CCC1Br (stereo not given) | inactive
CC/C=C\CCOC(=O)c1ccccc1O | inactive
CCCCC/C=C\C/C=C\CCCCCCCC(=O)OC | inactive
